Shown are actives, neighbours in structure and some others; about 3.5% of the full set was active somewhere.
TEAD-YAP block = TEAD-YAP interaction inhibition | HEK-TIYL cells, TEAD-Gal4/YAP UAS-luciferase luminescence | inhibition, % at 9.12 µM | hit rate 1.4% among 640,000 | AID 1259422; in the data active = inhibition above about 32%;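 note: 0% = median of test compound wells and 100% = reference inhibitor wells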
MITF primary = inhibitors of human MITF | hit rate 0.91% among 650,000 | AID 1259374 | AlphaScreen MITF homodimerization, bead proximity signal | inhibition, % at 2.6 µM; in the data active = inhibition above about 50%;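 note: 0% = vehicle wells with protein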
GPR151 activ = activators of human GPR151 | Q8TDV0 | PathHunter beta-arrestin GPR151 cells, luminescence | activation, % at 11.2 µM | hit rate 1% among 650,000 | AID 1508602; in the data active = activation above about 4.9%;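 note: 0% = median of compound wells and 100% = cells with positive control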
FBW7 activator = human FBW7 E3 ligase activation, primary screen. Q969H0. AlphaScreen FBW7–phospho-cyclin E peptide binding, activator screen. normalized activity (activation), % at 26.1 µM. hit rate 0.13% among 650,000. AID 1259310; in the data active = normalized activity above about 1.9%;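 note: purified mutant Fbw7 with reduced substrate affinity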
Target sequence (Q969H0 whole entry, looked up): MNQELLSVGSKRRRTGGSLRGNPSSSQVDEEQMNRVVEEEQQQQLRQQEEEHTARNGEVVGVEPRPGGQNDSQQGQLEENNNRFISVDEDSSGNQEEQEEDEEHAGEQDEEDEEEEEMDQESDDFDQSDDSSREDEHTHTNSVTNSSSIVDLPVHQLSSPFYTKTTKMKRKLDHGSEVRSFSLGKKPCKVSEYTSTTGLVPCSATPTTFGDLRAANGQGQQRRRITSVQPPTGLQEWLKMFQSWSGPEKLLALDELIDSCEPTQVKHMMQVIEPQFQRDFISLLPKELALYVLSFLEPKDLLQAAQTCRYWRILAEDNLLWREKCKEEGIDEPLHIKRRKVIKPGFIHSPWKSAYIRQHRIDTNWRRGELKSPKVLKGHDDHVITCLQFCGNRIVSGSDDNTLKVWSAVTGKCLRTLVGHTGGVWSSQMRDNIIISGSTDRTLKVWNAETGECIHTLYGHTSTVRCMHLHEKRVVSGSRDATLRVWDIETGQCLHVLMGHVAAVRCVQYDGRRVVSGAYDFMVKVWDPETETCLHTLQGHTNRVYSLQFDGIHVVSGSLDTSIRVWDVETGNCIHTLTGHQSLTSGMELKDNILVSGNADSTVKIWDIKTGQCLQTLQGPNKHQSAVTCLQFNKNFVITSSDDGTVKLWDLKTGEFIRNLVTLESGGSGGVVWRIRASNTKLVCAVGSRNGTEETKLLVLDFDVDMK
GPR151 conf act = confirmation of human GPR151 activators | shares compounds with GPR151 activ | GPR151 PathHunter beta-arrestin cells, luminescence, 90 min; % of EA-reagent control over plate median | activation, % at 11.2 µM | 6,700 tested, under 10 active | AID 1508609;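 active = mean percent activation across replicates above the confirmation screen cutoff of 4.91%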
GPR119 counter = GPR119 activation, counter-screen for GPR151 activators; shares compounds with GPR151 activ; GPR119 PathHunter beta-arrestin cells, luminescence, 90 min; 0 = compound-well median, 100 = enzyme-acceptor control; activation, % at 11.2 µM; hit rate 0.3% among 6,700; AID 1508611;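 active = mean percent activation in the counterscreen above 29.09%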;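 note: counterscreen on off-target GPR119 to flag nonselective hits from the GPR151 activator screen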
The depositor's hits bear a star; . = not tested or not shown.

SMILES	TEAD-YAP block	MITF primary	GPR151 activ	FBW7 activator	GPR151 conf act	GPR119 counter
CC(=O)O[C@H]1CCC2(C)C3=C(CCC2C1(C)C)[C@]1(C)CCC(C(C)CCC=C(C)C)[C@@]1(C)CC3 (some centres not stated)	-12.1	11.7	3.1	0.1	.	.
O=C(Nc1ccc(Cl)c(Cl)c1)c1ccc(F)c(S(=O)(=O)N2CCN(C3CCCCC3)CC2)c1	4.3	-5.5	-0.6	0.1	.	.
Cc1cc(C)nc(N2N=C3CCCN4C(=C3C2=N)Sc2ccccc24)n1	11.3	-2.5	0.7	0.0	.	.
O=C(CSc1nnc(-c2ccco2)o1)Nc1cccc(Cl)c1Cl	4.6	9.2	0.6	-0.1	.	.
O=C(N/N=C/C=C/c1ccccc1[N+](=O)[O-])c1ccccc1-n1cccc1	4.9	6.1	4.3	0.1	.	.
NC(=O)c1cc(Cc2ccccc2)sc1NC(=O)C1CCCO1 (configuration not stated)	-51.0	-11.1	-0.4	-0.1	.	.
CCOC(=O)C(NC(=O)/C(=C\c1ccc(F)cc1)NC(=O)c1ccccc1)C(C)C (configuration not stated)	12.8	16.9	7.5*	0.2	-0.3	-5.3
CN(Cc1ccccc1)S(=O)(=O)c1ccc(NS(C)(=O)=O)cc1	2.1	9.7	5.7*	0.1	-1.3	-10.6
OC(CNCCNCC(O)COc1ccccc1)COc1ccccc1 (configuration not stated)	6.7	18.9	-1.2	0.1	.	.
O=C(NCCCCc1ccccc1)c1cc([N+](=O)[O-])cc([N+](=O)[O-])c1	7.9	17.1	11.4*	0.1	1.0	10.8
O=C(CN1C(=O)COc2ccc(Cl)cc21)Nc1ccc([N+](=O)[O-])cc1	14.2	-3.0	7.6*	-0.2	0.9	-2.2
COc1cccc(-c2cc(C(=O)N3CCn4c3nc3ccccc34)[nH]n2)c1	-1.7	5.5	-1.2	-0.1	.	.
COc1ccc(/C=C2\N=C(c3cccc(I)c3)OC2=O)cc1[N+](=O)[O-]	0.6	-4.2	14.4*	-0.2	1.4	-6.1
COc1cc(/C=C2\C(=O)NC(=O)N(c3ccc(O)cc3)C2=O)cc(Br)c1O	0.4	8.5	3.3	0.0	.	.
CCOC(=O)C1CCC(CN(Cc2ccc(Cl)cc2)S(=O)(=O)c2ccc(F)c(C(=O)Nc3ccc(Cl)cc3)c2)CC1 (configuration not stated)	-1.4	-10.0	0.9	0.2	.	.
CNC(=O)C(=O)NCCC1CCCCN1S(=O)(=O)c1ccc(C)cc1 (configuration not stated)	1.5	3.1	1.0	0.0	.	.
O=C(NCC1CCCN(C(=O)C2CCCC2)C1)c1ccc(F)cc1 (configuration not stated)	5.3	-9.2	7.3*	0.2	0.7	1.8
COc1ccccc1NS(=O)(=O)c1ccc(CN2C(=O)c3cccnc3C2=O)cc1	11.3	10.9	7.3*	0.2	0.1	-3.9
COc1ccc(N2CCN(Cc3ccc([N+](=O)[O-])s3)CC2)cc1	3.8	55.6*	5.1*	-0.1	0.4	9.3
CC(=O)c1cccc(-c2nc(C)cc(NCCN3CCOCC3)n2)c1	-14.7	-4.3	11.3*	0.3	1.3	-1.1
CCCCOc1nc2ccccc2nc1C(C#N)C(=O)OCC (configuration not stated)	-6.6	-13.3	5.3*	-0.2	0.1	-3.6
CCOC(=O)Nc1nc2ccc(OCC)cc2s1	0.7	7.9	-0.6	-0.1	.	.
CC(=O)Nc1sc2c(c1C#N)CCN(C(C)=O)C2	6.6	-12.3	1.3	-0.1	.	.
CCC(C)C1N=C2c3ccccc3N=C(SCC(=O)N3CC(C)CC(C)C3)N2C1=O (configuration not stated)	0.4	3.0	11.8*	0.1	1.4	8.5
CCCCOc1ccc(CSc2nncn2N)cc1[N+](=O)[O-]	-39.4	9.4	5.1*	0.0	-1.0	-10.5
SMILES	TEAD-YAP block	MITF primary	GPR151 activ	FBW7 activator	GPR151 conf act	GPR119 counter
Cn1nccc1Nc1cc(C(=O)NCCOc2ccccc2)c2ccccc2n1	2.5	13.6	5.3*	0.3	-1.4	-12.8
COc1cc(-c2cnc3ccc(NCC4CC4)nn23)ccc1O	-4.4	-1.8	-1.1	0.1	.	.
CCNC(=S)NCCc1ccc(Cl)cc1	-22.2	10.8	5.5*	0.2	-0.1	2.5
CCC(Sc1nc2ccccc2c2nc(C)nn12)C(=O)NCc1ccco1 (configuration not stated)	1.5	10.9	8.7*	0.0	0.0	10.9
CNC(=O)c1ccc(OC)c(S(=O)(=O)N2CCC(C)CC2)c1	5.5	7.1	5.4*	0.5	-0.4	-7.0
COc1cccc(OCCn2cncn2)c1	4.4	11.2	-1.3	0.6	.	.
CCN1/C(=C/c2ccc3cc(OC)ccc3[n+]2CC)Sc2cc(C)c(C)cc21	66.7*	4.4	10.6*	-1.5	1.5	11.3
O=C(COC(=O)c1ccc(F)c(S(=O)(=O)N2CCOCC2)c1)c1ccccc1	8.4	5.2	6.1*	0.0	1.9	2.2
CNCCCOc1c(C)cc(Cl)cc1Br	-14.5	24.2	-1.0	-0.4	.	.
Cc1nn(C)c(C)c1CN(C)C(=S)Nc1ccc(F)c(Cl)c1	-9.1	-2.4	0.8	-0.1	.	.
c1ccc(-n2nnnc2NCC2COc3ccccc3O2)cc1 (configuration not stated)	0.2	-15.2	5.1*	0.0	-0.5	-0.2
Cc1cccc(N(CCCN2C(=O)c3cccc4cccc(c34)C2=O)C(=O)c2cccs2)c1	-1.7	-7.5	5.7*	0.1	1.7	11.9
O=C(O)CN=C1NC2(CCCC2)Cc2ccccc21	-4.8	4.8	2.1	0.0	.	.
CC[n+]1c(/C=C2\Sc3cc(NC(C)=O)ccc3N2C)ccc2ccccc21	10.2	13.4	0.0	-0.1	.	.
CCOC(=O)c1cnc(SCc2nc(N)nc(Nc3ccccc3)n2)nc1N	13.1	0.1	2.7	-0.1	.	.
CCNc1cc(C)nc(N2CCN(C(=O)c3c(F)cccc3Cl)CC2)n1	1.6	12.8	-1.2	0.1	.	.
Nc1cc(C(=O)OCC(=O)Nc2cccc(S(N)(=O)=O)c2)ccc1Cl	1.9	9.2	6.4*	-0.1	0.4	-2.7
CC(=O)N(Cc1ccccc1)C1=C(N2CCCCC2)C(=O)c2ccccc2C1=O	-8.4	13.7	-0.9	0.2	.	.
COc1ccc(OC)c(N=c2ssnc2Cl)c1	-2.8	8.0	6.0*	-0.3	-0.4	-4.7
O=C(NCCO)c1cccc(-c2cnc3c(Nc4cccc(C(F)(F)F)c4)nccn23)c1	-5.1	-9.8	-0.9	0.0	.	.
CC(c1ccco1)N(C)Cc1ccc(C(=O)NC23CC4CC(CC(C4)C2)C3)c(=O)[nH]1 (configuration not stated)	-4.0	-0.9	11.4*	-0.2	0.4	4.3
COc1cccc(C=O)c1OC(=O)c1ccc2ccccc2c1	-16.8	19.4	0.7	1.2	.	.
COc1ccc(CCNC(=O)CCn2c(SCC(=O)NCCC(C)C)nc3ccccc3c2=O)cc1OC	8.6	1.4	2.1	0.0	.	.
CCOc1ccc(C(=O)NC2CC(C)(C)NC(C)(C)C2)cc1OCC	11.3	11.7	11.6*	0.0	-1.2	-10.3

Source: PubChem BioAssay
